Reference: ChEMBL document CHEMBL3988442, “University of Dundee, Small-Polar-MMV Screening Library” (2021)

What was measured:
[1] = biological target: T1, Aspartate--tRNA(Asp/Asn) ligase (Mycobacterium tuberculosis (strain ATCC 25618 / H37Rv)) (UniProt P9WFW3); assay: Assay for Asp RNA synthetase-1 from Mycobacterium tuberculosis; type: functional; set-up: scale not given: direction of the effect not stated beside the values; conditions: 30 µM; also: in the data most compounds retested in dose-response had high values
T1 sequence (whole entry): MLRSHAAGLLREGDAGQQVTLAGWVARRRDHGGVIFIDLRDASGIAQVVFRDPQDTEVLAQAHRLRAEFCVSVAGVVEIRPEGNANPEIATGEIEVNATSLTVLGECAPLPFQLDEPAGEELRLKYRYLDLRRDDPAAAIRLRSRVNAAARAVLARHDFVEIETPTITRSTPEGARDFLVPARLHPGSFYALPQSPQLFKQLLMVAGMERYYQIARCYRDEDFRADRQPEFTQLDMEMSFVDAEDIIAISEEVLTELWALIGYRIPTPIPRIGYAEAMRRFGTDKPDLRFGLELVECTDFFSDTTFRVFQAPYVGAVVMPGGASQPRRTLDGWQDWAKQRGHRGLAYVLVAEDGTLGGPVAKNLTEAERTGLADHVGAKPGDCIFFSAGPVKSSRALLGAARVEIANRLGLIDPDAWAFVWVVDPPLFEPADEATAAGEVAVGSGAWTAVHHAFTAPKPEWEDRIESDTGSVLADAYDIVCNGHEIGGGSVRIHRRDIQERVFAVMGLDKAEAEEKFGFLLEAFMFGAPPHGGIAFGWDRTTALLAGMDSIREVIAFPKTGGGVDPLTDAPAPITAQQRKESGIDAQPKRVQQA

[2] = biological target: Shiga toxin 2 (Escherichia coli O157:H7) (UniProt P09385+P09386); assay: E. coli 0.157:H7 Shiga Toxin SOP - stx2 screening assay; type: functional; set-up: scale not given: direction of the effect not stated beside the values; conditions: 30 µM

SMILES	Percent Effect [1]	Percent Effect [2]
CCN(CC)c1ccc(C(=O)NCc2cccnc2-n2cncn2)cn1	6%	-12.3%
Cc1nc(CN2CCOCC3(CCN(c4cccnc4)CC3)C2)cs1	1.87%	-2.54%
COc1cc(C(=O)NC(CC(=O)O)c2cccs2)cc(Cl)c1OC (stereo not given)	3.71%	-19.3%
O=C(CCn1ccc2cc(Br)ccc21)NCc1ccc(C(=O)O)cc1	8.3%	30.7%
Cc1nn(C)c(C)c1NC(=O)CN1CCCC1c1noc(C2CC2)n1 (stereo not given)	5.58%	-27.4%
CN(Cc1cnccn1)C(=O)c1ccnc(OC2CCC2)c1	3.71%	-6.19%
CC(C)c1n[nH]c(C2CN(C(=O)CCCn3cccn3)CCO2)n1 (stereo not given)	-2.62%	-10.6%
O=C(c1cccnc1-n1cccn1)N1CCN(CC2CC2)CC1	-1.91%	7.9%
CC(C)(C)CC(=O)N1CC[C@@H]2[C@H](CC1)N(S(C)(=O)=O)CCS2(=O)=O	-2.83%	-21.6%
CCc1ccc(S(=O)(=O)Nc2cc(OC)c(OC)cc2C(=O)O)s1	5.87%	27.3%
CCn1cc2c(n1)CN(Cc1ccncc1)CC2COCC1CC1 (stereo not given)	1.43%	-18.6%
c1ncc(Nc2nccc(C3CCCCN3CC3CCCCC3)n2)cn1 (stereo not given)	0.28%	-0.91%
O=S(=O)(NCC1(O)CCOc2ccccc21)c1cccs1 (stereo not given)	-0.546%	-8.71%
CCCc1n[nH]c(C2CN(C(=O)C3=COCCC3)CCO2)n1 (stereo not given)	-5.39%	19%
CN(Cc1nccn1CC(F)(F)F)C(=O)c1ccc(F)c(F)c1	2.69%	0.723%
COc1ccc(C)cc1C(C)NC(=O)NCCCn1cncn1 (stereo not given)	2.78%	-12.9%
CCC(O)CNC(=O)c1coc(COc2ccc3sc(C)nc3c2)n1 (stereo not given)	5.32%	-27.2%
Cc1noc(C2CCN(C(=O)CCNS(C)(=O)=O)CC2)n1	-0.989%	-13.5%
C[C@@H]1CN(C2(C(=O)N3CCOCC3)Cc3ccccc3C2)C[C@H](C)O1	0.585%	-11.4%
COc1ccc2c(O)c(NC(=O)NCC3CC3)cnc2c1	1.09%	-13.7%
O=C(c1ccc(F)c(F)c1)N1CCCC1CN1CCCC1 (stereo not given)	-3.65%	-41.7%
Fc1ccc(OCCCN2CCOC(Cn3cncn3)C2)cc1 (stereo not given)	-6.13%	-10.5%
COc1ccc(CN2CCOC3(CCCN(c4nnc(C)o4)C3)C2)cc1 (stereo not given)	-5.88%	7.44%

SMILES	Percent Effect [1]	Percent Effect [2]
COc1cccc(S(=O)(=O)NC(=O)COc2c(C)cccc2C)c1	-3%	6.76%
c1cc(-c2noc(CN3CCn4c(nnc4C4CC4)C3)n2)co1	-0.544%	0.987%
O=C(Cc1cccc(Cl)c1)N[C@@H]1CCNC[C@H]1O	-3.06%	49.4%
COCc1ncc(CN2CCC(Oc3ccccc3OC)CC2)cn1	0.276%	-1.31%
Cc1[nH]ccc1C(=O)Nc1cccc(CN2CCC(O)CC2)c1	0.958%	-28.9%
O=C(CS(=O)(=O)c1ccccc1Cl)NC1CCCCNC1=O (stereo not given)	-8.65%	4.72%
Cn1cc(C2CCCN2C(=O)c2ccc(Br)o2)cn1 (stereo not given)	-1.8%	28.5%
CCn1c(N)nc2cc(C(=O)NCc3ccccc3Cl)cnc21	6.55%	-1.88%
Cc1cnc(C(=O)N2CCCCC2c2[nH]ncc2S(C)(=O)=O)cn1 (stereo not given)	2.63%	-5.44%
Cc1nn(C)c(C)c1CC(=O)N1CCCC(n2ccnc2)C1 (stereo not given)	-4.83%	12.9%
O=C(Nc1cccnc1)[C@H]1CO[C@H]2CCN(c3ncc(F)cn3)C[C@H]2C1	0.524%	-22.2%
CCOC(=O)N1CCN(c2nc(NC)c3ccccc3n2)CC1	-2.29%	-9.78%
O=C([C@@H]1C[C@H]2[C@H](CCN2Cc2nccs2)O1)N1CCOCC1	2.29%	-22.3%
CC(CNC(=O)c1ccc(F)cc1Cl)N1CCCC1 (stereo not given)	0.39%	-4.69%
Cc1ccc(N2CCCC(NCc3nc(C)c(C)o3)C2)nn1 (stereo not given)	-0.975%	-14.9%
CC(C)c1cc(NCC(O)CO)n2nccc2n1 (stereo not given)	-1.68%	-0.898%
CCS(=O)(=O)c1ccccc1C(=O)NCc1ccnc(N(C)C)c1	-3.31%	-44.7%
CCc1ncc2c(n1)CN(Cc1nc(-c3ccsc3)oc1C)CC2	2.25%	25.2%
CN1[C@H](CN2CCCC2)C[C@@H]2CN(C(=O)Cc3cccs3)CC[C@@H]21	3.89%	-16%
Cc1ccc(C(=O)Nc2cc(C(C)C)n[nH]2)cn1	2.73%	1.39%
Cc1cc(C(=O)N2C[C@@H]3COC[C@]3(c3nnc(C4CC4)o3)C2)on1	2.94%	-27.3%
CCCc1nc(C)cc(N2CCC3(CCC(=O)N(CC4CC4)C3)CC2)n1	3.82%	-18.5%
